# Most compounds without a hit are left out; they make up all but 1% or so of the library.
# DUSP3 inh = DUSP3 (human) phosphatase inhibition | recombinant VHR phosphatase, pNPP absorbance | inhibition, % at 13.3 µM | actives 0.52% (n = 290,000) | AID 1654; in the data active = inhibition above about 50%
# Target sequence (P51452 whole entry, looked up): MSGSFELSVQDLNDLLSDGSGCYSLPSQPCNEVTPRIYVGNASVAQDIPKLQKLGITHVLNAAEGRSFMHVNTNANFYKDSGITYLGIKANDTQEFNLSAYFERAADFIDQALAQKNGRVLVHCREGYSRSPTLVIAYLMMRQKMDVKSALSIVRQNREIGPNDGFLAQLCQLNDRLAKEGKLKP
# Yp Topo-I inh = blocks Yersinia pestis topoisomerase I activity. activity, % at 10 µM. actives 0.064% (n = 360,000). AID 504884. Y. pestis Topo-I cleavage product accumulation, plate reader; in the data active = activity above about 50%, passing the limit was not always enough
# TcdB GH inh = inhibitors of Clostridioides difficile toxin B glycohydrolase. actives 0.24% (n = 350,000). P18177. TcdB glycohydrolase enzymatic assay, plate reader. inhibition, % at 9.99 µM. AID 652162; in the data active = inhibition above about 10%
# MazEF act = MazEF (E. coli) toxin RNase activation | P0AE70 | activation, % at 20 µM | AID 504720 | FAM/BHQ RNA-DNA oligo cleavage fluorescence, 5 h | actives 0.32% (n = 350,000); in the data active = activation above about 50%
# Target sequence (P0AE70 whole entry, looked up): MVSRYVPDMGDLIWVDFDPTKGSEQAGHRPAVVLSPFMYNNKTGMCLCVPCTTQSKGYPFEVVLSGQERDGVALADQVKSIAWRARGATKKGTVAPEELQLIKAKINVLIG
# FadD28 binding = M. tuberculosis FadD28 bisubstrate binding inhibition. actives 0.22% (n = 360,000). FadD28 bisubstrate probe binding, fluorescence polarization. inhibition, % at 12.5 µM; in the data active = inhibition above about 8.5%, passing the limit was not always enough
# Mtb BioA inh = BioA (M. tuberculosis) enzyme inhibition | inhibition, % at 9.99 µM | purified M. tuberculosis BioA enzyme, plate reader | actives 0.096% (n = 360,000); in the data active = inhibition above about 40%
# Active calls of the source: *; / = no result shown.
SMILES,DUSP3 inh,Yp Topo-I inh,TcdB GH inh,MazEF act,FadD28 binding,Mtb BioA inh
Oc1ccc(Br)cc1/C=N/n1c(C2CCCCC2)n[nH]c1=S,2,2,-2,3,16*,2
COCCCNC(=S)N(CCCO)Cc1cc2cc3c(cc2[nH]c1=O)OCO3,43,-3,1,8,0,0
CCC(=O)N(C)C[C@@H]1Oc2cc(-c3cccc(F)c3)ccc2S(=O)(=O)N([C@@H](C)CO)C[C@H]1C,/,/,0,/,/,0
CCC(C)c1ccc(N2C(=O)NC(=O)/C(=C/c3cccn3CCOc3ccc(C)cc3)C2=O)cc1 (stereo not given),17,-3,/,124*,-1,/
CCOC(=O)N1CCN(c2c(-c3ccc(C(C)C)cc3)c(=O)c2=O)CC1,20,8,/,-5,-1,0
O=[N+]([O-])c1ccc(Cl)c(-c2ccc(/C=N/c3c(-c4ccco4)nc4ccccn34)o2)c1,27,-14,/,95*,0,-1
C[C@H](CO)N1C[C@H](C)[C@@H](CN(C)C(=O)CC2CC2)Oc2cc(C#CC3CC3)ccc2S1(=O)=O,/,/,0,/,/,0
O=C(CN1CCOCC1)N1CC[C@@H]2[C@@H](CO)Nc3ccc(-c4ccc(F)cc4)cc3[C@@H]21,/,/,4,/,/,13
COc1ccc(CCNc2cc(C)[nH]c(=O)c2)cc1OC,60*,-4,1,2,-3,1
O=C(N/N=C/c1ccco1)c1cccc(S(=O)(=O)Nc2ccccc2Cl)c1,-1,-6,/,0,-2,/
COc1cc(OC)cc(C(=O)N2CCN(C(=O)c3cccs3)CC2)c1,58*,0,1,11,-1,1
CCOC(=O)c1cccc(NC(=O)CCNS(=O)(=O)c2cccc3nonc23)c1,35,1,16*,2,-4,1
O=C(Nc1ccc2nn(-c3ccccc3)nc2c1)c1ccc2c(c1)OCCO2,33,-7,/,8,-3,0
O=c1c2ccccc2nc2c3ccccc3c(NCc3ccccn3)nn12,57*,18,2,12,-3,-1
Cc1ccc(C)n1-c1ccc(-c2nnco2)cc1,3,-8,/,/,0,-1
Cc1cc(N2CCN(c3cccc(C)c3C)CC2)nc(-c2ccccc2)n1,53*,7,/,1,-2,-1
O=C(O)c1cc(S(=O)(=O)Nc2ccc3cn[nH]c3c2)ccc1Cl,/,7,10*,-7,0,0
Cc1onc(-c2ccccc2)c1C(=O)N(Cc1ccco1)Cc1cccs1,1,42,16*,-11,-4,/
CSc1ccccc1OCc1cc(C(=O)NCCCc2ccccc2)no1,23,58*,2,-13,-2,-1
CSc1ccccc1NC(=O)COC(=O)c1ccccc1Cc1ccccc1,-7,62*,/,4,0,/
Clc1ccc(COn2c(-c3ccccc3)nc3ccccc32)cc1,7,59*,/,-7,-6,-1
COc1ccc(N2CCC(CNC(=O)Nc3cccc(OC)c3)C2)cc1 (stereo not given),33,-1,/,4,1,1
Cc1nc(N)sc1C(=O)N/N=C/c1c[nH]c2ccccc12,12,0,/,7,9.9*,-1
CCN(CC)c1nc2ccccc2nc1C(C#N)C(=O)NCCCOC (stereo not given),-8,36,/,-9,0,4
O=C(C[C@H]1C=C[C@@H](NC(=O)CC2CC2)[C@H](CO)O1)NCc1ccccc1,/,/,0,/,/,/
SMILES,DUSP3 inh,Yp Topo-I inh,TcdB GH inh,MazEF act,FadD28 binding,Mtb BioA inh
C[C@H](CO)N1C[C@H](C)[C@H](CN(C)S(=O)(=O)c2ccc(Cl)cc2)Oc2ccc(NC(=O)Nc3ccc(F)cc3)cc2C1=O,/,/,0,/,/,0
CC(=O)Nc1ccc(S(=O)(=O)/N=C2/NC(=O)/C(=C\c3ccco3)S2)cc1,6,-2,-3,-18,3,/
C[C@H](NC(=O)C[C@H]1CC[C@@H](NC(=O)C2CC2)[C@@H](CO)O1)c1ccccc1,/,/,-1,/,/,1
COCCN(Cc1ccco1)C(=O)C1CCCN(c2ncnc3c2nc2n3CCCCC2)C1 (stereo not given),52*,9,1,10,0,5
O=C(NCCc1ccc(C(F)(F)F)cc1)C1CCC(=O)N(CCc2cccc(F)c2)C1 (stereo not given),10,8,-1,64*,-8,1
CCn1c(C)cc(/C=C2\NC(=O)N(CC(=O)Nc3cccc(C)c3)C2=O)c1C,13,-2,/,6,10*,-2
O=C(O)c1cccc(-n2cccc2/C=C\[N+](=O)[O-])c1,21,-5,1,-4,1,/
CC(=O)Nc1cc(Cl)c(N=Cc2ccc(O)cc2O)cc1Cl,24,-9,1,106*,0,-3
CCc1cc2cc3c(cc2nc1SCC(=O)Nc1nccs1)OCO3,45,2,/,56*,-3,-1
CC(=O)c1ccc(N2CCN(c3ccc(C(N)=O)cc3[N+](=O)[O-])CC2)cc1,11,7,1,-8,-4,/
O=C(NCCc1ccccc1)c1cc(S(=O)(=O)N2CCOCC2)ccc1F,-10,5,/,7,-1,0
CCOC(=O)N1CCN(c2c(-c3ccc(C)cc3)c(=O)c2=O)CC1,54*,2,/,-2,0,3
CSc1ncc(Cl)c(C(=O)Nc2nnc(SC/C=C/c3ccccc3)s2)n1,17,4,0,-4,15*,1
COc1ccc(C=NNc2ccc([N+](=O)[O-])cc2S(=O)(=O)Nc2ccccc2C(=O)O)cc1OC,/,1,-3,-12,-1,6
CCOC(=O)c1sc2nc(OCCN3CCOCC3)cc(C)c2c1N,/,/,12*,/,/,/
Cn1c(O)c(/C=C/C=Nc2ccccc2)c(=O)n(C)c1=S,54*,0,/,-448,1,/
OC(c1ccc(OCc2ccccc2)cc1)c1nnc(-c2ccccc2)o1 (stereo not given),0,31,/,96*,-5,-3
CCC(=O)Nc1ccc2c(c1)C(=O)N(C)C[C@@H](OC)[C@@H](C)CN(C(=O)c1cnccn1)[C@@H](C)CO2,/,/,0,/,/,0
CC=Cc1ccc2n(c1=O)C[C@H]1[C@H](CO)[C@@H](C(=O)N3CCc4ccccc4C3)[C@@H]2N1Cc1ccncc1 (mixture of isomers),/,/,-1,/,/,-1
COc1cccc(S(=O)(=O)N[C@H]2CC[C@H](CCn3cc(-c4ccc(F)cc4)nn3)O[C@@H]2CO)c1,/,/,0,/,/,2
CCN1CCCC1CNC(=O)c1cc(N)ccc1OC (stereo not given),/,-10,0,2,-4,1
COc1ccc(NC(=O)CN2CCN(CC(=O)Nc3ccccc3Cl)CC2)cc1Cl,51*,24,/,0,-2,4

# Bioassay records: PubChem, several laboratories
